From PubChem BioAssay (NCI) come the findings set out here.

The panel holds about 83,000 compounds, 20% with a hit somewhere; the sample as a whole holds those more often.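 Method: cells in 96-well plates; compound added at one concentration; 48 h incubation; percent growth measured; values under 10 scored active.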 Values without a mark were called inactive. Active and inactive are the calls of the source.

In the assay the test system is A498 renal. Kind of assay: NCI-60 one-dose screen, 48 h (100 = growth as untreated, 0 = no growth, -100 = all killed). As to conditions: 10 µM unless noted. The method, then: Growth inhibition of the A498 human tumor cell line is measured as a screen for anti-cancer activity. Cells are grown in 96 well plates and exposed to the test compound for 48 hours. Compounds are tested at a single concentration, which is 10^-5 M for most compounds. The reported endpoint is percent growth (GI% or GIPRCNT), where numbers from 0 - 100% represent growth inhibition, and numbers from -100% - 0 represent cell death. For example, a value of 40 represents 60% growth inhibition. A value of 0 means no net growth occurred over the course of the experiment. A value of -40 indicates 40% of cells at the beginning of the experiment died by the end of the experiment. A value of -100 means all cells are dead at the end of the experiment.
NCI-60 Human Tumor Cell Lines Screen was performed using the standard one-dose NCI protocol, which is described in more detail at https://dtp.cancer.gov/discovery_development/nci-60/default.htm.
Compounds with GIPRCNT values below 10 were considered active. Activity score was based on GIPRCNT using the following formula: […]
Score is 0 for GIPRCNT values of 100 or above, 50 for GIPRCNT values of 0, and 100 for GIPRCNT values of -100.
Turning to `C=C(C)[C@@H]1CC[C@]2(C(=O)NCCCN)CC[C@]3(C)[C@H](CC[C@@H]4[C@@]5(C)CC[C@H](O)C(C)(C)[C@@H]5CC[C@]43C)[C@@H]12`, the growth is -44.8% [100 µM] (active).

As for `CNC(=O)c1cc(Oc2cccc3nc(NC(=O)Nc4cc(C(F)(F)F)cc(C(F)(F)F)c4)ccc23)ccn1`, the growth is -36% (active).

For the molecule `CCCC[C@@H](C=O)NC(=O)[C@H](CC(C)C)NC(=O)[C@H](CC(C)C)NC(=O)OCc1ccccc1`, the growth was -47.6% (active).

On to `C[n+]1cccc(NC(=O)c2ccc3ccc4ccc(C(=O)Nc5ccc[n+](C)c5)nc4c3n2)c1`, for which the growth is 95.3%.

`C=C(C)[C@@H]1CC[C@]2(COCCC#N)CC[C@]3(C)[C@H](CC[C@@H]4[C@@](C)(CCCNCCC#N)[C@H](C(=C)C)CC[C@]43C)[C@@H]12`: the growth was 90.5% [100 µM].

Regarding `C=C(CN=[N+]=[N-])[C@@H]1CC[C@]2(C)[C@H](CC[C@@H]3[C@H]4[C@H]5OC(=O)[C@@]4(CCC5(C)C)CC[C@]32C)[C@@]1(C)CCC#N`, the growth is 85.2% [100 µM].

Take `O=C(O)CC1CCCCC1c1ccccc1` (stereo not given): the growth was 122%.

Consider `Cc1ccccc1-n1nnc(C(=O)Nc2nc3ccc(F)cc3s2)c1C`, for which the growth was 31.4%.

Regarding `CCC(Br)(CC)C(=O)c1ccc(OCC(=O)O)c(Cl)c1Cl`, the growth was 97.1%.

With `CCN(CC)CCCNCc1cc(-c2ccccc2)nc2ccccc12`, the growth was 75.2%.

In the case of `CCCN1CC(c2ccc(OC)c(OC)c2)=C(c2cn(C(=O)OCC)c3ccccc23)C1=O`, the growth is -11.4% (active).

As to `COCCCNc1nc(NC(=O)c2cc(OC)cc(OC)c2)cc(-c2cccnc2)n1`, the growth is 67.7%.

Regarding `Cc1ccc(S(=O)(=O)NCCCNc2nccc(-c3c(-c4cccc(F)c4)nc4occn34)n2)cc1`, the growth was 57.5%.

Consider `c1ccc2c(c1)CN(CCCN1CCOCC1)C2`, for which the growth is 101%.

For `CCOC(=O)c1cnc2ccc(Br)cc2c1Nc1cccc(S(N)(=O)=O)c1`, the growth is 66.5%.

In the case of `COc1ccc(-c2ccc(NNC(=O)c3ccc(F)cc3)nn2)cc1OC`, the growth is 2.09% (active).

On to `CCOc1cc(NC(=O)c2ccccc2)c(OCC)cc1N`, for which the growth was 113%.

As to `CC1(C)C(=NO)C(C)(C)C1=NO`, the growth is 109%.

With `CCCCOC(=O)c1c(C)[nH]c(/C=C2\N=C(c3ccc[nH]3)C=C2OC)c1C`, the growth was -13.4% (active).

With `C=CCc1nc2ccccc2s1`, the growth is 108%.

In the case of `O=C(O)c1cn(C2CC2)c2cc(N3CCN(Cc4c(O)ccc5ccccc45)CC3)c(F)cc2c1=O`, the growth is -16.6% (active).

As to `CC(C)CCNCC(C)(C)O`, the growth is 105%.

On to `Cc1ccc(NCCN2CCCCC2)c2c(=O)c3ccccc3sc12`, for which the growth is 28.3%.

Consider `C=C(C)C1CCC2(C(=O)O)CCC3(C)C(CCC4C5(C)CCC(OC(=O)NCc6ccccc6)C(C)(C)C5CCC43C)C12` (stereo not given), for which the growth is 56.3%.

Turning to `CC1(C)NCCC[C@]2(C)[C@H]3C=CC4=C5C[C@](C)(CO)CC[C@]5(C)CC[C@@]4(C)[C@]3(C)CC[C@@H]12`, the growth is -88.7% [100 µM] (active).

For the molecule `O=C1NC(=O)C(Cc2ccccc2)(Cc2ccccc2)N1`, the growth was 102%.

Take `Cc1ccc2c(n1)C(=O)C(Cl)=C(Nc1ccc(N3CCN(C)CC3)cc1)C2=O`: the growth is 101%.

Turning to `Clc1ccccc1/C=N\Nc1ccccn1`, the growth was 110%.

In the case of `c1cc2ccc3cc2cc1CNCCN1CCNCc2ccc4ccc(cc4c2)CNCCN(CCNC3)CCNCc2ccc3ccc(cc3c2)CNCC1`, the growth is 100%.

As for `CC[C@@H]1NC(=O)[C@@H]2CCCCN2C(=O)[C@@H]2CCCN2C(=O)[C@@H](NC(=O)[C@H](Cc2cc(F)cc(F)c2)NC(=O)Nc2ccc(C3CC3)cc2F)[C@H](C)OC(=O)[C@@H]2C[C@@H](C)CN2C1=O`, the growth was -5.62% (active).

Regarding `C=C(C)[C@@H]1CC[C@]2(C(=O)OC)CC[C@]3(C)[C@H](CC[C@@H]4[C@@]5(C)CC/C(=N\OCCC(=NCCC#N)NOCCC#N)C(C)(C)[C@@H]5CC[C@]43C)[C@@H]12`, the growth was -0.384% [100 µM] (active).

Turning to `Cc1ccc(S(=O)(=O)Nc2ccccc2)cc1N`, the growth is 76.9%.

As to `COC(=O)c1c(C)[nH]c(/C=C2\N=C(c3ccc[nH]3)C=C2OC)c1C`, the growth is 0.235% (active).

Turning to `COc1ccc(C2=C(c3cn(C)c4ccccc34)C(=O)OC2)cc1OC`, the growth was -10.9% (active).

In the case of `COc1cc2c(cc1OCCCN1CCN(CCCOc3cc4c(cc3OC)C(=O)N3C[C@H](F)C[C@H]3C=N4)CC1)N=C[C@@H]1C[C@@H](F)CN1C2=O`, the growth was -55% (active).

Consider `C=C(C)[C@@H]1CC[C@]2(COC(=O)c3ccccc3C(=O)O)CC[C@]3(C)[C@H](CC[C@@H]4[C@@]5(C)CC[C@H](OC(=O)c6ccccc6C(=O)O)C(C)(C)[C@@H]5CC[C@]43C)[C@@H]12`, for which the growth was -0.192% [100 µM] (active).

As to `COc1ccc2c(c1)C(C)Cc1c(ncnc1-n1cnc3ccccc31)N2C` (stereo not given), the growth was -0.234% (active).

Take `O=C1C(Cl)=C(Nc2ccc3cn[nH]c3c2)C(=O)c2ccccc21`: the growth is 93%.

On to `O=C(N/N=C1\c2ccccc2-c2cccc(C(=O)O)c21)c1ccc(O)cc1`, for which the growth was 73.1%.

Consider `CCOc1ccc(S(=O)(=O)Nc2ccc3c(c2)N(S(=O)(=O)CC)CCC3)cc1`, for which the growth was 69.3%.
